# Laboratory results from PubChem BioAssay AID1053125 (Broad Institute, 2014).
# Entries with a potency or affinity are not part of this list. A number with no mark means an inactive call.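 The calls were made as follows: active = viability loss whose fitted half-maximal concentration is at most twice the top valid tested dose; inconclusive = flat curve with 30 to 70% loss, or poor fit; inactive = the rest.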
# Assay: viability loss in HepG2 liver cells – cell-based, ATP luminescence, cherry-pick, set 6, cytotoxicity control, dose response (AID 1053125);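 also: negative values mean loss of viability signal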
# Details: ATP luminescence (CellTiter-Glo), 72 h; series mostly up to 26 µM; activity change, negative = cytotoxicity: at the top concentration
row,SMILES,"activity change, negative = cytotoxicity [%]"
1,O=C(Cc1csc(-c2ccccc2)n1)NCc1ccccc1F,1.41
2,CCOCCCNC(=S)N1CCCN(c2nc3cc(C)c(C)cc3cc2C#N)CC1,25.8
3,CC(C)c1ccc(/C=C2\Oc3c(ccc(O)c3CN3CCN(C)CC3)C2=O)cc1,3.11
4,Cc1cc2cc(CNC(=O)c3ccco3)ccc2n1C,-16
5,CCN(CC)Cc1c(O)c(Cl)cc2c(C)cc(=O)oc12,1.66
6,Cc1cc(C)nc(SCC(=O)Nc2ccc(S(=O)(=O)Nc3onc(C)c3C)cc2)n1,-1.5
7,N#Cc1c2ccc(OCC(N)=O)cc2n2ccccc12,-3.56
8,COc1cc(C2C3=C(CC(C)(C)CC3=O)N(C)C3=C2C(=O)CC(C)(C)C3)cc(Br)c1O,-9.6
9,O=C(O)c1cccc(NC(=O)c2cn(-c3ccccc3)nc2-c2cccc(Br)c2)c1,-7.45
10,CCOC(=O)c1cc(-c2ccccc2)sc1NC(=O)CSc1nnc(N)s1,11.4
11,CC(=O)OC[C@@H]1CN(Cc2ccccc2)C[C@H](n2cnc3c(N(C)C(C)C)ncnc32)O1,-6.77
12,COc1cc(C(=O)OCC(C)=O)cc(NC(=O)c2ccco2)c1OC,2.34
13,NC(=O)c1cc([N+](=O)[O-])ccc1NCc1cccnc1,17.7
14,COc1ccc(CCNC(=O)c2cc(S(=O)(=O)N3CCCCC3)c[nH]2)cc1OC,-2.68
15,CC(C)CCN(CCC(C)C)CC(O)Cn1c2ccccc2c(=O)c2ccccc21 (stereo not given),-16
16,CC1=C(C(=O)N2CCN(c3cc(C)ccc3C)CC2)C2(CCCCC2)OC1=O,-6.7
17,CCOC(=O)C(NC(=O)c1ccccc1)(OCC1(CC)COC1)C(F)(F)F (stereo not given),-2.01
18,CCc1nc2ccc(C(=O)NCCc3c[nH]c4ccccc34)cn2c1N(C=O)CCC(C)C,-13.9

row,SMILES,"activity change, negative = cytotoxicity [%]"
1,CCn1c2ccccc2c(=O)c2ccccc21,-12.7
2,O=C(c1cccc(Cl)c1)N1CCC(=O)N(C(COCc2ccccc2)Cc2ccccc2)CC1 (stereo not given),-2.11
3,COc1ccc(C2CC(c3cccs3)=NN2c2nc(C)c(C(C)=O)s2)cc1OC (stereo not given),-14.8
4,COc1ccc(C(=O)Oc2cc(N)n(S(=O)(=O)c3ccccc3)n2)cc1,-8.75
5,CCn1c(=NC(=O)CSC(C)=O)sc2cc(OC)ccc21,-8
6,Cc1c(O)ccc2cc(S(=O)(=O)c3ccccc3)c(=O)oc12,-11.2
7,CCc1cccc(OC2OC(CO)C(O)C(O)C2NC(C)=O)c1 (stereo not given),-12.1
8,CCc1nnc(NC(=O)c2ccc(-c3ccccc3F)o2)s1,-17
9,CCNC(=O)c1cc2c(=O)n3cccc(C)c3nc2n(Cc2ccc(C)cc2)c1=N,-17.9
10,COC(=O)c1cc(=O)n(Cc2ccc3c(c2)OCO3)c(=Nc2ccc(F)c(Cl)c2)s1,-1.78
11,CCc1cccc(C)c1NC(=S)NCc1ccc2c(c1)cc(C)n2C,9.93
12,CNNC(=S)NC1CC2CC1C1C=CCC21 (stereo not given),-6.4
13,COc1ccccc1/C=N/Nc1nc(C)cc(=O)[nH]1,-7.23
14,C=CCn1c(=N)c(C#N)cc2c(=O)n3ccccc3nc21,-4.55
15,COc1ccc(NC(=O)C2CCC(CNS(=O)(=O)c3cccs3)CC2)cc1 (stereo not given),4.3
16,CSCCC1(C(=O)O)NC(c2ccccc2O)C2C(=O)N(C(C)C)C(=O)C21 (stereo not given),4.52
17,COc1cccc(N2CCN(C(=O)C3CCCN(S(=O)(=O)c4cnc[nH]4)C3)CC2)c1 (stereo not given),29.5
